Bioassay records as filed in PubChem.
Jurkat NFkB inh: inhibitors of the PMA/ionomycin-induced NF-kB reporter in Jurkat cells | inhibition, % at 4 µM | 0.53% of 330,000 active | AID 435003 | PMA/ionomycin-induced NF-kB luciferase reporter, luminescence; in the data active = inhibition above about 50%
GalR3 antagonist: human GalR3 antagonism; O60755; HEK293 GalR3-CNG cAMP membrane potential fluorescence; galR3 body fused to GalR1 C-terminus; inhibition, % at 3 µM; 0.44% of 360,000 active;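 active = inhibition above the screen-wide average plus 3 SD, cut at about 13% in these data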;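 also: forskolin and galanin both at EC90 stimulate the cells; cAMP rise reported by CNG channel membrane potential dye signal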
Gli-Sufu block: blocks Gli-Sufu signaling in a luciferase reporter. AID 588413. inhibition, % at 5 µM. Sufu-KO-LIGHT fibroblasts, Gli luciferase reporter luminescence. 0.74% of 340,000 active;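 active = inhibition above about 55%, limit read from the data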
697 NFkB inh: lowers PMA/ionomycin-induced NF-kB signal in 697 B cells. 697 B-cell NF-kB luciferase reporter, 16 h. inhibition, % at 4 µM. 0.33% of 330,000 active. AID 435022; in the data active = inhibition above about 35%
COUP-TFII inh: blocks human COUP-TFII nuclear receptor. 0.7% of 370,000 active. HEK293T NGFI-A luciferase reporter, luminescence. AID 686940. inhibition, % at 8.6 µM. P24468;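 active = inhibition above a per-plate cutoff, mean inhibition of test wells between control levels plus 3 SD, cut at about 38% in these data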;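 also: cells cotransfected with COUP-TFII expression vector driving the NGFI-A reporter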
Target sequence (P24468 whole entry, looked up): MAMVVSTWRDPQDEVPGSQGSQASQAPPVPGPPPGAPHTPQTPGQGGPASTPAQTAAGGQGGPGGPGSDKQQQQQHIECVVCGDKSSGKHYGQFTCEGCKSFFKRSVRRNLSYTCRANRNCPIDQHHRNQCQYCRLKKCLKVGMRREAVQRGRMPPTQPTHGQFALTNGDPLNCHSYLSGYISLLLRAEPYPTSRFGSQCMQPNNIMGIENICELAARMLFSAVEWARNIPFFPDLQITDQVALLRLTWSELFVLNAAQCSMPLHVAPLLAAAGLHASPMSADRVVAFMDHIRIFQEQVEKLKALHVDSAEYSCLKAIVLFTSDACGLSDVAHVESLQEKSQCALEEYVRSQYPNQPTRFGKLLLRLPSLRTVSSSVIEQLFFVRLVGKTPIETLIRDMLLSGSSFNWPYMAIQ
VP16 Luc counter: counter-screen for COUP-TFII antagonists: inhibitors of VP16; shares compounds with COUP-TFII inh; HEK293 Gal4-VP16 luciferase reporter, luminescence; inhibition, % at 8.5 µM; 25% of 2,500 active; in the data active = inhibition above about 13%
NR2F2 inh conf: COUP-TFII (NR2F2) inhibition, confirmation assay. shares compounds with COUP-TFII inh. HEK293 NGFI-A luciferase reporter, luminescence. inhibition, % at 8.5 µM. 45% of 2,500 active;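 active = mean inhibition over three repeats above a set limit taken from the earlier primary screen, cut at about 38% in these data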
Large screens that a line does not name were inactive (follow-up assays come after a bar, where shown). Most compounds without a hit are left out; they make up all but 2% or so of the library.

O=C(CCCN1C(=O)/C(=C/c2ccccc2Cl)SC1=S)NCCCN1CCOCC1	COUP-TFII inh 63 | VP16 Luc counter inactive | NR2F2 inh conf inactive
Cc1ccc(NC(=O)Cc2n[nH]c(=O)c3ccccc23)cc1S(=O)(=O)N1CCCCCC1	COUP-TFII inh 38 | VP16 Luc counter inactive | NR2F2 inh conf inactive
COc1ccc(C(=O)O/N=C(\N)c2ccccn2)cc1	COUP-TFII inh 48 | VP16 Luc counter inactive | NR2F2 inh conf inactive
COCCN1CCN(c2cc(-c3ccccc3)nc3cc(-c4cccc(F)c4)nn23)CC1	COUP-TFII inh 47 | VP16 Luc counter inactive | NR2F2 inh conf inactive
CN(Cc1cccc(Cl)c1Cl)C(=O)c1cccc(S(=O)(=O)N2CCN(Cc3ccccc3)CC2)c1	COUP-TFII inh 42 | VP16 Luc counter inactive | NR2F2 inh conf inactive
CCOC(=O)CNC(=O)N(C)[C@H]1C[C@H]2c3[nH]c4c(-c5cccc(C)c5)cccc4c3CCN2C(=O)[C@H]1[C@H](C)O	none (no result: Jurkat NFkB inh, GalR3 antagonist, Gli-Sufu block, 697 NFkB inh)
C=CCCC1CN(Cc2ccc(OC)cc2)S(=O)(=O)c2c(NCc3cc(OC)c(OC)c(OC)c3)cccc2O1 (stereo not given)	COUP-TFII inh 43 (no result: Jurkat NFkB inh, Gli-Sufu block, 697 NFkB inh) | VP16 Luc counter inactive | NR2F2 inh conf inactive
O=C(Nc1ccc2c(c1)OCO2)OC1CCC12CCC(c1ccccc1)CC2 (stereo not given)	none (no result: Jurkat NFkB inh, GalR3 antagonist, Gli-Sufu block, 697 NFkB inh)
Cn1c(=O)c2[nH]c(CCCCCCCc3nc4ccccc4[nH]3)nc2n(C)c1=O	COUP-TFII inh 55 (no result: Jurkat NFkB inh, 697 NFkB inh) | VP16 Luc counter inactive | NR2F2 inh conf inactive
COCCNC(=O)[C@]1(C#N)CC(=O)N(C)[C@@H]1c1ccccc1	none (no result: Jurkat NFkB inh, GalR3 antagonist, Gli-Sufu block, 697 NFkB inh)
CS(=O)(=O)c1ccc(OC[C@@H](O)CN2CCC(C(O)(c3ccccc3)c3ccccc3)CC2)cc1	none (no result: Jurkat NFkB inh, GalR3 antagonist, Gli-Sufu block, 697 NFkB inh)
CC(=O)N1C[C@H]2CON(C)[C@H]2C[C@H]1c1cccc(-c2ccccc2C)c1	COUP-TFII inh 78 (no result: Jurkat NFkB inh, 697 NFkB inh) | VP16 Luc counter inactive | NR2F2 inh conf inactive
S=C(Nc1cccc(Cl)c1)OC1CCC12CCC(c1ccccc1)CC2 (stereo not given)	none (no result: Jurkat NFkB inh, GalR3 antagonist, Gli-Sufu block, 697 NFkB inh)
COC(=O)C1=C(C)NC2=C(C(=O)CCC2)C1c1cccs1 (stereo not given)	none (no result: Jurkat NFkB inh, Gli-Sufu block, 697 NFkB inh)
C=CCNC1CCC12CCC(c1ccccc1)CC2 (stereo not given)	none (no result: Jurkat NFkB inh, GalR3 antagonist, Gli-Sufu block, 697 NFkB inh)
CCc1ccc(/C=C2\SC(=S)N(CCCC(=O)NCCCN3CCOCC3)C2=O)cc1	COUP-TFII inh 84 (no result: Jurkat NFkB inh, Gli-Sufu block, 697 NFkB inh) | VP16 Luc counter 68 | NR2F2 inh conf 59
Fc1c(F)c(F)c(CSc2nc3ccccc3[nH]2)c(F)c1F	none
CCCCCCCN1C(N(C)C)=NC[C@@H]1Cc1ccccc1	none
COC(=O)[C@]12C[C@H](CC(=O)NCCCCc3ccccc3)C(=O)N(Cc3ccco3)C1=C[C@H](C(C)C)O[C@@H]2C1CC1	none (no result: Jurkat NFkB inh, GalR3 antagonist, Gli-Sufu block, 697 NFkB inh)
Cc1ccc2nc3sc(C(=O)N4CCN(C)CC4)cc3cc2c1	none (no result: Jurkat NFkB inh, GalR3 antagonist, Gli-Sufu block, 697 NFkB inh)
Oc1ccc(-c2csc(Nc3ccccn3)n2)cc1	none
COc1ccc(C(=O)NC2CCN(CC(=O)NCc3ccccc3)CC2)cc1	none
COc1ccc(N(C(C)C(=O)N2CCC(Cc3ccccc3)CC2)S(C)(=O)=O)cc1 (stereo not given)	COUP-TFII inh 42 | VP16 Luc counter inactive | NR2F2 inh conf inactive
CCOC(=O)C1CCN(C(=O)C(C)N(c2ccc(Oc3ccccc3)cc2)S(C)(=O)=O)CC1 (stereo not given)	COUP-TFII inh 45 (no result: Jurkat NFkB inh, 697 NFkB inh) | VP16 Luc counter inactive | NR2F2 inh conf inactive
O=C(NCCN1CCOCC1)c1cc(-c2ccc(Br)cc2)on1	none
Cc1ccc(-n2c(SCC(=O)Nc3ccc(S(=O)(=O)Nc4cc(C)nc(C)n4)cc3)nnc2-c2cccs2)cc1	none (no result: Jurkat NFkB inh, GalR3 antagonist, Gli-Sufu block, 697 NFkB inh)
Cc1ccc(NC(=O)CNc2cccc(S(=O)(=O)N3CCOCC3)c2)cc1F	none
CCN(CC)S(=O)(=O)c1cc(C(=O)Nc2ccncc2)ccc1Cl	COUP-TFII inh 64 | VP16 Luc counter inactive | NR2F2 inh conf inactive
Cc1ccc(-c2[nH]c3ccccc3c2SCCNC(=O)c2ccc(S(=O)(=O)N3CCOCC3)cc2)cc1	COUP-TFII inh 47 (no result: GalR3 antagonist) | VP16 Luc counter inactive | NR2F2 inh conf inactive
COc1ccc(-c2noc(CCCC(=O)NC3CCCC3)n2)cc1	COUP-TFII inh 54 | VP16 Luc counter inactive | NR2F2 inh conf inactive
O=C(Nc1ccncc1)c1ccc(Cl)c(S(=O)(=O)N2CCCC2)c1	COUP-TFII inh 46 | VP16 Luc counter inactive | NR2F2 inh conf inactive
